Compound activity as filed in PubChem BioAssay.
An excerpt weighted towards active compounds, which were near 7.3% of everything screened.
VP16 counter – counter-screen for ROR gamma inhibitors: Gal4-VP16 reporter; Drosophila S2 Gal4-VP16 UAS-luciferase, luminescence, 20 h; Potency, µM (titrated, usually from 53.6 µM), without a hit: top-dose activity, negative = inhibition, hits mostly inhibitors; 310,000 tested, 3.5% active; AID 2546;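 note: Gal4-VP16 expression switched on by copper sulfate through the metallothionein promoter; nearly all actives have a fitted effect of over 50% in size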
Tau fluor counter – counter-screen for tau fibril formation inhibitors; 280,000 tested, 0.93% active; tau K18 P301L Alexa594 fluorescence, heparin fibrillization; AID 1463; Potency, µM (series often up to 57.7 µM), inactives show at the top dose activity change, negative = decrease; note: nearly all actives have a fitted effect of over 55% in size
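Human K18 P301L tau (15 uM unlabeled plus 0.24 uM Alexa 594-labeled, final) in 100 mM sodium acetate pH 7 was mixed with compound and 20 uM heparin and incubated 6 hr at 37 C.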
Tau FP inhib – blocks human tau fibril formation measured by polarization; P10636; K18 P301L tau heparin fibrillization, Alexa594 FP, 6 h; Potency, µM (highest dose often 57.7 µM), without a hit: at the highest dose activity, negative = inhibition, most hits filed as inhibitors; 280,000 tested, 0.39% active; AID 1468; note: nearly all actives have a fitted effect of over 55% in size
Target sequence (P10636 561-689 P618L limits assumed): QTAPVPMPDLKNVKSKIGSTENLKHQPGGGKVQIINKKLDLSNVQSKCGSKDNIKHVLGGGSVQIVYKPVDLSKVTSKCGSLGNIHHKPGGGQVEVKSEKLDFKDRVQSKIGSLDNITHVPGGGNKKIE
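Compound effects on tau fibrillization are measured by Alexa 594 fluorescence polarization (ex 555, em 632 nm). K18 P301L tau is used at 15 uM with 0.24 uM labeled tracer, and 20 uM heparin induces aggregation over 6 hr at 37 C.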
RORg inh – blocks mouse ROR gamma transcriptional activity; AID 2551; 310,000 tested, 5.4% active; Drosophila S2 Gal4-RORgamma UAS-luciferase reporter, 20 h; P51450; Potency, µM (doses to about 53.6 µM), for inactives: top-dose activity change, negative = inhibition, usual class: inhibitors; note: nearly all actives have a fitted effect of over 60% in size
Target sequence (P51450 whole entry, looked up, the tested form may be a part): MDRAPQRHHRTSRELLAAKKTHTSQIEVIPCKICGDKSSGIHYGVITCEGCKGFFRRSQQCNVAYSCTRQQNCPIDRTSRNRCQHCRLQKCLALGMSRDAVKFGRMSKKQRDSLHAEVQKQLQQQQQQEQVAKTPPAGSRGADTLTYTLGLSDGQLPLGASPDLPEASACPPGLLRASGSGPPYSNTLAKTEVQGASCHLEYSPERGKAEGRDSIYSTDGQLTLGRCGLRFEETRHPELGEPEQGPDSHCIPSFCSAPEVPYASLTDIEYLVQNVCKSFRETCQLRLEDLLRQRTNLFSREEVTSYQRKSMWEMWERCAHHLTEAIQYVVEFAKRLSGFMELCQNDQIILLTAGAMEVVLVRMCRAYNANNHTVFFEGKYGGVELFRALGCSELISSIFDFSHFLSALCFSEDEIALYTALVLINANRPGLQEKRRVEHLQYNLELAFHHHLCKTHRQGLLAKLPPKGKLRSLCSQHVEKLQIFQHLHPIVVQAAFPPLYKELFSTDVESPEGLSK
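Drosophila S2 cells stably expressing Gal4-DBD/mouse RORγ fusion under metallothionein promoter plus UAS-luciferase; compound 1 h, then 700 uM CuSO4 induction for 20 h at ambient temperature; inhibition read as reduced luminescence.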
Tau ThT inhib – inhibitors of human tau fibril formation, thioflavin T binding | P10636 | recombinant tau K18 P301L, heparin-induced fibrillization, ThT fluorescence | Potency, µM (highest dose often 57.4 µM), for the others: at the highest dose activity, negative = inhibition, actives largely listed as inhibitors | 270,000 tested, 2.1% active; note: nearly all actives have a fitted effect of over 55% in size
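Fibril formation assay: tau K18 P301L at 15 uM with trace Alexa 594 label, heparin inducer 20 uM, pH 7 sodium acetate buffer, 37 C for 6 hr; endpoint ThT signal.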
* = called active by the depositor; u = inconclusive; x = no result shown; [ ] = another dose, or the depositor's remark. Calls come from the whole dose curve; as a rule, active = well fitted curve in the direction sought with a large enough effect; inconclusive = small, poorly fitted or top-dose-only effect, or another doubt; inactive = no such curve, though single readings can be large; an effect the other way counts as inactive or inconclusive. % is set by controls: 0 for no effect and ±100 for the full control effect; potency is the fitted concentration of half-maximal effect.

SMILES	VP16 counter	Tau fluor counter	Tau FP inhib	RORg inh	Tau ThT inhib
COc1ccc(-c2cccc(-c3cc(=O)oc4ccc(C(C)(C)C)cc34)c2)cc1	22%	-17%[81.3 µM]	-11%[81.3 µM]	13%	-15%[81.4 µM]
Cc1ccc(Nc2nc(-c3sc(NC(=O)c4cccc(Cl)c4)nc3C)cs2)cc1	-27%	u	u	u	u
Nc1nonc1-n1nnc(C(=O)N/N=C/c2ccc(OCc3ccccc3)cc2)c1COc1ccc(F)cc1	1%	-13%	u	-7%	-3%
COCC(=O)OCC(=O)c1cc(C)n(-c2ccc(Br)cc2)c1C	-1%	-6%	3%	6%	-15%
CCCCNCC(=O)Nc1sc(C)c(C)c1C(=O)OCC	u	0%	9%	13µM*	-8%
Cc1cc(/C=N/NC(=O)C(O)(c2ccccc2)c2ccccc2)c(C)n1-c1ccccc1	u	5%	2%	11µM*	7%
CCOc1cc(/C=N\NC(=O)Cc2ccccc2)ccc1OCC(=O)Nc1ccc(C)c(C)c1	-26%	-11%	-2%	17%	-12%
CCc1nnc(NC(=O)CN2CCN(c3nc(-c4ccccc4)cs3)CC2)s1	u	-18%	3%	11µM*	-15%
FC(F)Sc1ccc(NC(=S)NCc2ccccc2)cc1	u	u	u	11µM*	-5%
Cc1cc(=O)oc2cc(OCC(=O)N/N=C/c3ccccc3O)ccc12	-19%	x	x	2.2µM*	x
O=C(NCCc1ccccc1)c1nnc(Cc2cccc(F)c2)o1	x	-29%	-4%	x	-15%
Cc1ccc2nc(NC(=O)c3ccc(OCC4CCCO4)cc3)sc2c1 (centres undefined)	u	-6%	6%	4.5µM*	u
Clc1cccc(/C=N/Nc2nc(Cl)nc3ccccc23)c1	-2%	u	4%	2µM*	u
CCc1nc2ccccc2n1CCCCOc1cccc(C)c1	x	-7%	-4%	x	u
COc1cc(C=O)c([N+](=O)[O-])cc1OC	21%	u	6.3µM*	-42%	3.2µM*
Fc1ccc(CSc2nc3ccccc3[nH]2)c2ccccc12	2%	u	25µM*	4%	-23%
O=C(COc1cccc(NC(=O)c2cccc([N+](=O)[O-])c2)c1)c1ccc(F)cc1	-11%	u	-4%	u	u
Nc1c(C(=O)Nc2ccccc2)sc2nc(-c3ccco3)ccc12	9%	u	13%	14%	u
Cc1cc2nc(-c3cccnc3SCC(=O)NCc3ccco3)[nH]c2cc1C	13µM*	-13%	-14%	11µM*	u
CCc1cccc(C)c1NC(=O)c1cnn(-c2ccc(F)cc2)c1-n1cccc1	x	-4%	-2%	x	-4%
CC1CCCC(NC(=S)Nc2cccc(S(=O)(=O)N(C)C)c2)C1C (centres undefined)	u	u	-16%	13µM*	3%
CCCCCOC(=O)c1ccc(OC(=O)c2sc3ncn(Cc4cccc(F)c4)c(=O)c3c2C)cc1	x	-3%	-12%	x	-2%
S=C(NCCc1ccccc1)N/N=C/c1ccccc1Cl	u	u	-3%	11µM*	-12%
CCOC(=O)COc1c(Cl)cc(C2NC(=S)NC(c3ccccc3)=C2C(C)=O)cc1OCC (centres undefined)	3.2µM*	1%	9%	3.5µM*	5%
COc1cccc(/C=N/NC(=O)CCc2c(C)n[nH]c2C)c1O	3.2µM*	-9%	-9%	1.4µM*	-25%
SMILES	VP16 counter	Tau fluor counter	Tau FP inhib	RORg inh	Tau ThT inhib
CCOC(=O)N/N=C/c1cn(CCCOc2ccccc2)c2ccccc12	-21%	3%	7%	5%	5%
CC(=O)c1ccc(NC(=S)Nc2ccc(N3CCOCC3)cc2)cc1	-10%	u	-5%	-23%	u
COc1ccccc1NC(=O)Nc1ccc(Cl)c(S(=O)(=O)Nc2ccccc2OC)c1	-7%	3.2µM*[quencher]	28µM*	u	-6%
CCCc1cc(Nc2ccccc2OCC)n2ncnc2n1	u	-8%	1%	11µM*	-16%
COC(=O)CN1CC(=O)c2ccccc2S1(=O)=O	23%	x	x	-9%	x
CCNC(=S)N/N=C/c1cccs1	1.4µM*	-9%	-5%	0.79µM*	-12%
CC(C1CC1)N(Cc1ccccc1)C(=S)Nc1cccc(C(F)(F)F)c1 (centres undefined)	u	-16%	-7%	11µM*	-6%
COc1cc(C(=O)Nc2ccc(S(=O)(=O)N3CCCCC3C)cc2)cc(OC)c1OC (centres undefined)	16%	u	-9%	-18%	-8%
CCCCC(=O)NC(=S)Nc1cccc(NC(=O)CC)c1	-5%	-2%	3%	u	-7%
Cc1cc(C)n2nc(CNS(=O)(=O)c3ccccc3)nc2n1	x	-1%	-7%	x	1%
COc1cc2c(cc1NC(=O)Nc1ccc(F)cc1)oc1ccccc12	u	6.3µM*[quencher]	-8%	-4%	-2%
CC(=O)/C(=N/Nc1cccc(C)c1)N1CCOCC1	4%	-15%	-2%	5%	-25%
Cc1[nH]ccc(=O)c1Cc1c(Cl)cccc1Cl	2%	x	x	11%	x
Cc1nnc(SC(C)C(=O)Nc2ccc3ccccc3c2)[nH]c1=O (centres undefined)	-23%	x	x	-2%	x
COc1ccc([N+](=O)[O-])cc1/C=N/NC(=O)Cc1ccccc1	u	2%	4%	7.9µM*	5%
O=C(Nc1nc2c(s1)CCCC2)c1cccc(S(=O)(=O)N2CCCc3ccccc32)c1	13µM*	u	-10%	3.2µM*	-12%
COC(=O)CNC(c1ccccc1)c1cc(Br)ccc1NC(=O)c1cc(OC)c(OC)c(OC)c1 (centres undefined)	x	-19%	-2%	x	-14%
O=C(N/N=C1\C(=O)c2cccc3cccc1c23)c1ccc(O)cc1	0.32µM*	u	1%	0.071µM*	u
CCC(=O)Nc1cc(-c2nc3cc(C)cc(C)c3o2)ccc1C	x	-8%	4%	x	u
Cc1cc(Cl)c2oc(C(=O)N3CCCCC3CCN3CCCC3=O)c(C)c2c1 (centres undefined)	u	x	x	-20%	x
CSc1nnc(C)c(/C=C/Nc2ccc(F)cc2)n1	10%	-22%	-6%	-10%	u
COc1ccc(N2CC(NC(=O)CCCc3ccccc3)CC2=O)cc1 (centres undefined)	x	-6%	-11%	x	-8%
C(=N\Nc1ccccc1)/c1ccc(N2CCOCC2)cc1	-5%	u	12%	1%	35µM*
COc1cccc(-c2ccc(NC(=O)C3CCCN(Cc4nccn4C)C3)cc2)c1 (centres undefined)	u	x	x	5µM*	x
N#CC(C#N)=Cc1cn(-c2ncc(C(F)(F)F)cc2Cl)c2ccccc12	u	-19%	-13%	11µM*	u
CCCCNC(=O)Nc1nnc(-c2ccccc2)o1	5.6µM*	3%	9%	4µM*	1%
S=c1[nH]nc(CSCCOc2ccc(Cl)cc2Cl)o1	3.2µM*	-7%	-1%	4µM*	-6%
